# Source: PubChem (The Scripps Research Institute Molecular Screening Center)
# NCOA2 inhibitor – human SRC2 (NCOA2) inhibition | Q15596 | hit rate 0.17% among 370,000 | inhibition, % at 9 µM | HEK293 GAL4-SRC2 luciferase reporter, luminescence | AID 651957;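 active = inhibition above the mean inhibition of all tested compounds plus 3 SD, set per campaign, cut at about 52% in these data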;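 note: 0% = DMSO treated cells and 100% = cells given Gossypol at 36 µM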
# NR5A2 inv ag – NR5A2 inverse agonism in reporter assay | AID 602396 | hit rate 0.13% among 360,000 | O00482 | inhibition, % at 3.6 µM | HEK293T StAR-luciferase reporter, LRH-1 transfected, 24 h;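 active = inhibition above the mean inhibition of all tested compounds plus 3 SD, cut at about 73% in these data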;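 note: 0% = DMSO wells and 100% = reporter-only cells lacking LRH-1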
# Target sequence (O00482 whole entry, looked up): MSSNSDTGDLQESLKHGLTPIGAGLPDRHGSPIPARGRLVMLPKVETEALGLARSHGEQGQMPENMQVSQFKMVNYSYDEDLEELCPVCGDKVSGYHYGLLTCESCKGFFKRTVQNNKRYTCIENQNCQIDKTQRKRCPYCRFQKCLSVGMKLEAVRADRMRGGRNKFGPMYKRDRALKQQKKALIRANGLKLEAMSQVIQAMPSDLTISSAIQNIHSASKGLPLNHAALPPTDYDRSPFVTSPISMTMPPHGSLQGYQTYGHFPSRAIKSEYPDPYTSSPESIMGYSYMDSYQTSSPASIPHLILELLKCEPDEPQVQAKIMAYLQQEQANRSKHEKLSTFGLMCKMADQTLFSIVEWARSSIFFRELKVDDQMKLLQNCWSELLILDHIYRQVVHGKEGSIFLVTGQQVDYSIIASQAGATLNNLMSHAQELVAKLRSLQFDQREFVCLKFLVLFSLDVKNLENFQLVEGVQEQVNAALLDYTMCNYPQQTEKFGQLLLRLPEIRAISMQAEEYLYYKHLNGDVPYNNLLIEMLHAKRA
# SRC1 inh – inhibits human SRC1 coactivator | hit rate 0.12% among 360,000 | HEK293 GAL4-SRC1 luciferase reporter, luminescence | inhibition, % at 3.6 µM | AID 588354;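 active = inhibition above the campaign mean plus 3 SD, with each screening campaign given its own cutoff, cut at about 60% in these data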;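 note: 0% = DMSO treated cells and 100% = gossypol at 36 µM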
# SRC3 inh – inhibits human SRC3 coactivator; AID 588352; Q9Y6Q9; HEK293 GAL4-SRC3 luciferase reporter, luminescence; inhibition, % at 3.6 µM; hit rate 0.17% among 360,000;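 active = inhibition above a per-campaign cutoff, the mean of all compounds plus 3 SD, cut at about 60% in these data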;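 note: 0% = DMSO-treated cells and 100% = gossypol-treated cells at 36 µM; higher means less SRC3-driven luciferase light from the GAL4 reporter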
# NR2F2 inh – inhibitors of human COUP-TFII (NR2F2). HEK293T NGFI-A luciferase reporter, luminescence. P24468. hit rate 0.7% among 370,000. inhibition, % at 8.6 µM;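 active = inhibition above a per-plate cutoff, mean inhibition of test wells between control levels plus 3 SD, cut at about 38% in these data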;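 note: cells cotransfected with COUP-TFII expression vector driving the NGFI-A reporter; 0% = median of COUP-TF2 test wells and 100% = reporter-only cells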
# VP16 Luc counter – counter-screen for COUP-TFII antagonists: inhibitors of VP16; shares compounds with NR2F2 inh; HEK293 Gal4-VP16 luciferase reporter, luminescence; inhibition, % at 8.5 µM; hit rate 25% among 2,500; in the data active = inhibition above about 13%
# COUP-TFII conf – COUP-TFII (NR2F2) inhibition, confirmation assay. shares compounds with NR2F2 inh. HEK293 NGFI-A luciferase reporter, luminescence. inhibition, % at 8.5 µM. hit rate 45% among 2,500;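 active = mean inhibition over three repeats above a set limit taken from the earlier primary screen, cut at about 38% in these data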;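 note: 100% = cells given the luciferase reporter alone without the COUP-TF2 vector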
# * hit, by the source's call; nt = no result shown; ! = not active in a repeat. An excerpt weighted towards active compounds, which were near 0.81% of everything screened.
SMILES,NCOA2 inhibitor,NR5A2 inv ag,SRC1 inh,SRC3 inh,NR2F2 inh,VP16 Luc counter,COUP-TFII conf
CCOC(=O)c1c(-c2ccccc2)oc2ccc(O)c(CN3CCN(C)CC3)c12,1,17,15,17,38*,-8,19
Cc1nc2sc(C(c3ccco3)N3CCC(Cc4ccccc4)CC3)c(O)n2n1 (stereo not drawn),-9,-5,-2,8,1,nt,nt
Cc1cc(C(=O)COC(=O)c2ccccc2NCCO)c(C)n1CC1CCCO1 (stereo not drawn),30,10,-31,14,44*,-98,-7
CCOc1cc(C(=O)NCCC(=O)N2CCC3(CC2)NCCc2[nH]cnc23)cc(OCC)c1OCC,-5,0,-5,-10,-31,nt,nt
NC(=S)N/N=C/c1ccccc1,-20,17,-9,15,6,nt,nt
Cc1noc(C)c1CSCC(=O)N1CCN(c2ccc([N+](=O)[O-])cc2)CC1,19,30,5,13,38*,2,26
Cn1c(O)c(N=NC(=O)CNC(=O)c2cccnc2)c2ccccc21,-37,23,-1,-1,3,nt,nt
O=C(NCc1ccc(F)c(F)c1)C1Cc2c(-c3ccc4c(c3)OCO4)ccnc2O1 (stereo not drawn),-9,-5,6,4,-9,nt,nt
COc1ccc(NC(=O)c2cc(CC(C)C)nc3ccccc23)cc1,-29,-33,22,0,42*,-6,22
COc1ccc(-c2c(C(=O)c3ccc(Br)cc3)[nH]c(N)c2C(=O)NCCc2c[nH]c3ccccc23)cc1OC,18,nt,nt,nt,-10,nt,nt
Cc1nc(NCCc2cnc[nH]2)c2oc3ccccc3c2n1,9,0,1,5,-22,nt,nt
C(=Cc1cnc2ccccc2n1)c1ccc2c(c1)OCO2,52,6,43,49,52*,65*,79*
COc1ccc(O)c(/C=N/NC(=O)c2ccc(CSc3nc(C)cc(C)n3)cc2)c1,40,5,18,26,17,nt,nt
Nc1ccc(-c2cc3ccccc3oc2=O)cc1,85*,56,42,65*,88*,81*,80*
c1ccc2c(c1)CCN(c1nc3cc4c(cc3s1)OCCO4)C2,58*,37,44,32,61*,nt,nt
O=C1/C(=C/c2cccnc2)CCC/C1=C\c1cccnc1,74*,nt,nt,nt,91*,nt,nt
O=C(NCC(=O)N1CCN(c2ccccc2)CC1)c1ccco1,3,-1,-25,0,6,nt,nt
CC(=O)/C(N=Nc1ccc2c(c1)OCCO2)=C(\C)O,45,35,43,57,68*,-122,-36
O=C(Nc1ccc(Oc2ccccc2)cc1)c1cnc2n(c1=O)CCS2,2,-2,-5,-2,43*,-58,38*
Nc1ccc(Nc2ccncc2)cc1,8,6,-5,7,-10,nt,nt
O=C(CCNC(=O)c1ccc([N+](=O)[O-])cc1)NCCc1ccc(Cl)cc1,-18,-8,-3,-1,-5,nt,nt
O=S(=O)(c1ccc2c(c1)OCCO2)N1CCN(c2ncnc3sccc23)CC1,38,36,4,27,70*,3,53*
COc1ccc(NC(=O)[C@@H]2CCCN2S(=O)(=O)c2cccc3cccnc23)cc1,-3,6,-10,7,2,nt,nt
CCCCCn1nc(C(=O)N(CC)c2c(N)n(CCCC)c(=O)[nH]c2=O)c2ccccc2c1=O,4,-8,6,-2,6,nt,nt
Cc1ccc(C(=O)N2CCC[C@@H]2C(=O)N2CCC[C@H]2C(=O)NCc2ccccc2)cc1C,-24,nt,nt,nt,14,nt,nt
O=c1oc2ccccc2cc1-c1ccc(O)cc1,-14,-45,-86,-95,-54,nt,nt
COc1ccc(NC(=O)c2cccc([N+](=O)[O-])c2)cc1,-35,2,-31,-36,-15,nt,nt
COc1cccc(C(=O)Nc2nc(-c3ccc(S(=O)(=O)N4CCOCC4)cc3)cs2)c1,11,33,42,49,-4,nt,nt
CN(c1ccc(OCC(=O)Nc2ccc(S(N)(=O)=O)cc2)cc1)S(=O)(=O)c1ccc(F)cc1,-2,11,-6,23,19,nt,nt
